Consider 40 compounds from PubChem BioAssay (Tox21).

Unmarked numbers belong to inactive results. Results filed as inconclusive are left out. Entries that show only a call come without a potency. Active and inactive are the calls of the source. Calls follow the shape of the full dose curve.

Acetylcholinesterase (Homo sapiens), sequence (P22303 whole entry, looked up): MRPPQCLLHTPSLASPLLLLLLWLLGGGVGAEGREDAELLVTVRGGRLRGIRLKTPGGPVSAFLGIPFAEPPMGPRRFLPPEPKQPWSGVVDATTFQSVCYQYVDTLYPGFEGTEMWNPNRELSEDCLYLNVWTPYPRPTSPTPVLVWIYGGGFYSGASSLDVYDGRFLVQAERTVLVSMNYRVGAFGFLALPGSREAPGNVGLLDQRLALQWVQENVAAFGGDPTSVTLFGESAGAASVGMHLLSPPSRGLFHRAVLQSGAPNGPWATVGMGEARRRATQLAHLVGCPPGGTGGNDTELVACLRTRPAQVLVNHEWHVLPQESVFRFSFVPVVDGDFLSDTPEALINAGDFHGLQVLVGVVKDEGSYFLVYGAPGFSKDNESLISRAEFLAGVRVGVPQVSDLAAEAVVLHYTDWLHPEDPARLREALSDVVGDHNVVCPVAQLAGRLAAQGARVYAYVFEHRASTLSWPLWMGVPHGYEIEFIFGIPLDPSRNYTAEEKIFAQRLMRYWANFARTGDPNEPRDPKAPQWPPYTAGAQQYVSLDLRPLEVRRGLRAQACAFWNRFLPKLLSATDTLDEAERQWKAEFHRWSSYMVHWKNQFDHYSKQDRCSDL

The target in one experiment is Acetylcholinesterase (Homo sapiens) (UniProt P22303). In words: Acetylcholinesterase (AChE) small molecule antagonists: enzyme-based qHTS assay (AID 1347397). Also: nearly all actives have a fitted effect of over 55% in size. The note with it: Potency: AChE enzyme activity inhibition; outcome: AChE enzyme activity inhibition; series mostly up to 115 µM. In a few lines:
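First, recombinant human AChE (50 mU/mL as dispensed) received test compound or DMSO. Second, plates stood 30 min at room temperature. Third, DTNB and acetylthiocholine were added, followed by 10 min at room temperature and colorimetric detection.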
Turning to `C=CC(C)(O)CCCC(C)CCCC(C)CCCC(C)C` (stereo not given), the Potency entry is “inactive”.
On the same count and under the same terms, next, `CC(=O)OC1CCCCC1C(C)(C)C` (stereo not given): “inactive”.
Take `CC1=C(/C=C/C(C)=C/C=C/C(C)=C\C=O)C(C)(C)CCC1`: the Potency entry was “inactive”.
With `CC(C)(C)c1csc(-c2cc3cc(OCc4ccccc4CC(=O)O)ccc3o2)n1`, the Potency entry is “inactive”.
As for `CCCCC/C=C\CCC=O`, the Potency entry is “inactive”.
For the compound `CCc1ccc(C)nc1`, the Potency result is “inactive”.
As for `CC(=O)CC(=O)OC(C)(C)C`, the Potency result is “inactive”.
The same measure, in the same setting: next, `N#CCCOCCOCCC#N`: “inactive”.
Still for that read-out and setting: next, `CCCCCCCCCCCCCCCC(=O)OC/C=C(C)/C=C/C=C(C)/C=C/C1=C(C)CCCC1(C)C`: “inactive”; `CCCCCCCCC(=O)OCC(C)OC(=O)CCCCCCCC` (stereo not given): “inactive”; `CN(C)c1ccc(SC#N)cc1`: “inactive”.
Consider `C[C@H](CCC(=O)O)[C@H]1CC[C@H]2[C@@H]3[C@H](O)C[C@@H]4C[C@H](O)CC[C@]4(C)[C@H]3C[C@H](O)[C@]12C`, for which the Potency result is “inactive”.
Same read-out and setting: next, `O=C1CCCCCCCCCCCCCCCO1`: “inactive”; `COc1ccc(-c2coc3cc(O)ccc3c2=O)cc1`: “inactive”.
For `Oc1cccc(Nc2ccccc2)c1`, the Potency entry was “inactive”.
Consider `CC1(C)S[C@@H]2[C@H](N=CN3CCCCCC3)C(=O)N2[C@H]1C(=O)O`, for which the Potency entry was “inactive”.
On the same count and under the same terms, next, `C=C(C)CCO`: “inactive”.
The same measure, in the same setting: next, `NC(=S)N/N=C/c1cccnc1`: “inactive”; `FC(F)(F)C(F)(F)C(F)(F)C(F)(F)C(F)(F)C(F)(F)C(F)(F)C(F)(F)Br`: “inactive”; `O=[N+]([O-])c1ccc(F)c(Cl)c1`: “inactive”.
For the compound `CCCCCCCCc1ccc(Nc2ccc(CCCCCCCC)cc2)cc1`, the Potency entry was “inactive”.
Consider `O=C(O)c1cccc(C(F)(F)F)c1`, for which the Potency result is “inactive”.
As to `C=CCCCCCCCCCCCCCC`, the activity change, negative = inhibition is 0.291% [at 23.6 µM].
As for `O=CNc1ccccc1`, the Potency result is “inactive”.
On to `CC(S)C(C)S` (stereo not given), for which the Potency entry is “inactive”.
Regarding `O=C(NS(=O)(=O)/C=C/c1cccs1)c1ccc(F)cc1Br`, the Potency entry was “inactive”.
Turning to `CCCCCCCCN(C)CCCCCCCC`, the Potency result was “inactive”.
Still for that read-out and setting: next, `COC(C)=O`: “inactive”.
Still for that read-out and setting: next, `CC(O)COC(C)(C)C` (stereo not given): “inactive”; `Oc1cccc2c(O)cccc12`: “inactive”; `CC(C)(C)c1ccccc1`: “inactive”.
For the compound `CCCCCCCCCCc1ccccc1`, the Potency entry was “inactive”.
In the case of `CC(C)(C)C(=O)OCOC(=O)C1N2C(=O)CC2S(=O)(=O)C1(C)C` (stereo not given), the Potency result was “inactive”.
Regarding `CCOC(OCC)C(=O)c1ccccc1`, the Potency entry was “inactive”.
As for `Cc1ccc(O)cn1`, the Potency entry is “inactive”.
On the same count and under the same terms, next, `CC(C)(C)c1ccc(N)cc1`: “inactive”; `CC(C)(c1ccc(Oc2ccc3c(c2)C(=O)OC3=O)cc1)c1ccc(Oc2ccc3c(c2)C(=O)OC3=O)cc1`: “inactive”.
For the compound `COc1cc(C(C)C)ccc1C`, the activity change, negative = inhibition was 1.63% [at 23.6 µM].
`CC(=C(CCOC(=O)C(C)C)SSC(CCOC(=O)C(C)C)=C(C)N(C=O)Cc1cnc(C)nc1N)N(C=O)Cc1cnc(C)nc1N`: the Potency entry was “inactive”.
`OCC(F)(F)F`: the Potency result was “inactive”.

Another experiment shares this target. In words: Acetylcholinesterase (AChE) small molecule antagonists: fluorescence cell-based qHTS assay (AID 1347398). Also: nearly all actives have a fitted effect of over 50% in size. To be noted: SH-SY5Y cells; Potency: AChE activity; outcome: AChE activity; series mostly up to 115 µM. A digest of the protocol: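 Homogeneous quantitative HTS format. SH-SY5Y cells seeded at 2,000 per well settle overnight at 37 C. Compound pretreatment runs 30 min (37 C, 5% CO2); substrate/probe mix then reacts 40 min at RT before reading 490/520 nm.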
For orientation: In qHTS, concentration-response curves come from the screen itself.
As to `C=CC(C)(O)CCCC(C)CCCC(C)CCCC(C)C` (stereo not given), the Potency result was “inactive”.
For the compound `CC(=O)OC1CCCCC1C(C)(C)C` (stereo not given), the Potency result was “inactive”.
The same measure, in the same setting: next, `CC1=C(/C=C/C(C)=C/C=C/C(C)=C\C=O)C(C)(C)CCC1`: “inactive”; `CC(C)(C)c1csc(-c2cc3cc(OCc4ccccc4CC(=O)O)ccc3o2)n1`: “inactive”.
Consider `CCCCC/C=C\CCC=O`, for which the Potency result is “inactive”.
As to `CCc1ccc(C)nc1`, the Potency result is “inactive”.
Turning to `CC(=O)CC(=O)OC(C)(C)C`, the Potency result is “inactive”.
Still for that read-out and setting: next, `N#CCCOCCOCCC#N`: “inactive”; `CCCCCCCCCCCCCCCC(=O)OC/C=C(C)/C=C/C=C(C)/C=C/C1=C(C)CCCC1(C)C`: “inactive”; `CCCCCCCCC(=O)OCC(C)OC(=O)CCCCCCCC` (stereo not given): “inactive”.
The same measure, in the same setting: next, `CN(C)c1ccc(SC#N)cc1`: “inactive”.
Still for that read-out and setting: next, `C[C@H](CCC(=O)O)[C@H]1CC[C@H]2[C@@H]3[C@H](O)C[C@@H]4C[C@H](O)CC[C@]4(C)[C@H]3C[C@H](O)[C@]12C`: “inactive”.
Consider `O=C1CCCCCCCCCCCCCCCO1`, for which the Potency entry was “inactive”.
`COc1ccc(-c2coc3cc(O)ccc3c2=O)cc1`: the Potency result is “inactive”.
In the case of `Oc1cccc(Nc2ccccc2)c1`, the Potency entry was “inactive”.
Take `CC1(C)S[C@@H]2[C@H](N=CN3CCCCCC3)C(=O)N2[C@H]1C(=O)O`: the Potency result was “inactive”.
Regarding `C=C(C)CCO`, the Potency entry is “inactive”.
For `NC(=S)N/N=C/c1cccnc1`, the Potency entry was “inactive”.
On the same count and under the same terms, next, `FC(F)(F)C(F)(F)C(F)(F)C(F)(F)C(F)(F)C(F)(F)C(F)(F)C(F)(F)Br`: “inactive”; `O=[N+]([O-])c1ccc(F)c(Cl)c1`: “inactive”; `CCCCCCCCc1ccc(Nc2ccc(CCCCCCCC)cc2)cc1`: “inactive”.
The same measure, in the same setting: next, `O=C(O)c1cccc(C(F)(F)F)c1`: “inactive”.
On to `C=CCCCCCCCCCCCCCC`, for which the activity change, negative = inhibition was 5.43% [at 23.8 µM].
Regarding `O=CNc1ccccc1`, the Potency result is “inactive”.
As to `CC(S)C(C)S` (stereo not given), the Potency result was “inactive”.
Same read-out and setting: next, `O=C(NS(=O)(=O)/C=C/c1cccs1)c1ccc(F)cc1Br`: “inactive”; `CCCCCCCCN(C)CCCCCCCC`: “inactive”.
On the same count and under the same terms, next, `COC(C)=O`: “inactive”.
`CC(O)COC(C)(C)C` (stereo not given): the Potency entry is “inactive”.
For `Oc1cccc2c(O)cccc12`, the Potency result is “inactive”.
The same measure, in the same setting: next, `CC(C)(C)c1ccccc1`: “inactive”; `CCCCCCCCCCc1ccccc1`: “inactive”; `CC(C)(C)C(=O)OCOC(=O)C1N2C(=O)CC2S(=O)(=O)C1(C)C` (stereo not given): “inactive”.
On to `CCOC(OCC)C(=O)c1ccccc1`, for which the Potency entry is “inactive”.
The same measure, in the same setting: next, `Cc1ccc(O)cn1`: “inactive”; `CC(C)(C)c1ccc(N)cc1`: “inactive”.
On the same count and under the same terms, next, `CC(C)(c1ccc(Oc2ccc3c(c2)C(=O)OC3=O)cc1)c1ccc(Oc2ccc3c(c2)C(=O)OC3=O)cc1`: “inactive”.
For the compound `COc1cc(C(C)C)ccc1C`, the activity change, negative = inhibition was 2.94% [at 23.8 µM].
For `CC(=C(CCOC(=O)C(C)C)SSC(CCOC(=O)C(C)C)=C(C)N(C=O)Cc1cnc(C)nc1N)N(C=O)Cc1cnc(C)nc1N`, the Potency result is “inactive”.
On the same count and under the same terms, next, `OCC(F)(F)F`: “inactive”.
